Screening results from PubChem BioAssay.
PostGolgi yeast: phenotypic screen on post-Golgi transport, primary screen. inhibition, % at 10 µM. 98,000 compounds, 0.9% hits. post-Golgi transport phenotypic cell assay;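 further: yeast cells grown in 1536-well plates; yeast grown about 18 h at 30C before absorbance read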
MT1-MMP txn act: MT1-MMP promoter reporter activation – cell-based, luciferase luminescence, primary screen | HT1080 MT1-MMP promoter luciferase reporter, overnight; active compounds read high | activation factor at 10 µM | 86,000 compounds, 0.16% hits | AID 750, 2007;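 active means activation factor of at least 2 for MT1-MMP transcription at 10 µM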
Measles CPE: compounds protecting cells from measles virus cytopathic effect, primary screen, measles RdRp inhibitor project, single point, MLSMR library, absorbance | Measles virus-infected cells, CPE protection | protection (pct of control), % at 4 µM | 140,000 compounds, 1.5% hits | AID 841, 2007; in the data active means protection mostly above about 24%, no sharp cut-off; inactive means mostly below about 26%
PostGolgi ctrl: growth inhibition of yeast control strain, primary screen, counter-screen for post-Golgi transport modulator project; 98,000 compounds, 5% hits; inhibition, % at 10 µM; AID 738, 2007; efflux-deficient yeast background strain, growth absorbance A615, 16 h
Active calls of the source: *. Hits are enriched below; roughly 5.3% of the tested compounds scored in any of these assays. Unless noted, no stated cut-off is given here; in the data, active means inhibition above about 30%; inactive means the rest.

c1ccc(OCc2nc3c4c(ncn3n2)-c2ccccc2CC42CCCC2)cc1 was read as Measles CPE 6.
Screening COc1ccc(OCCCC(=O)N2CCCc3ccccc32)cc1 returned PostGolgi yeast -6, MT1-MMP txn act 1.1, Measles CPE 5 and PostGolgi ctrl 34*.
`O=C(NCCc1ccccc1)C1CCN(S(=O)(=O)N2CCCC2)CC1` gave PostGolgi yeast 33*, MT1-MMP txn act 1.2, Measles CPE 18 and PostGolgi ctrl -4.
`CCCCNc1nc2ccccc2n1CC(=O)Nc1c(C)cccc1CC` gave Measles CPE 4.
`CCOc1cc2c(C#N)c(N3CCOCC3)nc(N)c2c(N)n1` gave PostGolgi yeast 6, MT1-MMP txn act 1.2, Measles CPE 4 and PostGolgi ctrl 3.
O=C(NCc1ccccc1)c1ccc(S(=O)(=O)C(F)F)cc1 was read as PostGolgi yeast 9, Measles CPE 4 and PostGolgi ctrl -2.
`COC(=O)c1ccc(C(/C=C/[C@@H](C)C(=O)N(C)C)NC(=O)OCc2ccccc2)cc1` (some centres undefined) gave MT1-MMP txn act 1.1.
CCN(CC(=O)N1CCc2ccccc2C1)S(=O)(=O)c1ccc2ccccc2c1 was read as PostGolgi yeast 5, MT1-MMP txn act 1, Measles CPE 13 and PostGolgi ctrl 25.
`COC(=O)C1=NN(c2ccc(Cl)cc2)C2C(=O)N(c3ccccc3OC)C(=O)C12` (centres undefined) gave Measles CPE 16.
`Cn1c(NCc2ccco2)nc2c1c(=O)n(Cc1ccc(Cl)cc1)c(=O)n2C` gave PostGolgi yeast 1, MT1-MMP txn act 1, Measles CPE 6 and PostGolgi ctrl 24.
Cc1cccc(C)c1Nc1nnc(SCc2cc([N+](=O)[O-])cc3c2OCOC3)s1 was read as PostGolgi yeast 4, MT1-MMP txn act 1.3, Measles CPE 11 and PostGolgi ctrl 33*.
CCCn1nc2cc(C(=O)NCc3ccc(C)cc3)ccc2c1OCC was read as PostGolgi yeast -25, Measles CPE 84* and PostGolgi ctrl 14.
Screening Cc1ccc(-c2nnc(N3CCCCC3)c3ccccc23)cc1S(=O)(=O)NCC1CCCO1 (centres undefined) returned PostGolgi yeast 0, MT1-MMP txn act 1.2, Measles CPE 6 and PostGolgi ctrl 13.
`CCCCNC(=O)CNC(=S)N(Cc1cc(OC)c(OC)c(OC)c1)C1CCCC1` gave Measles CPE 25.
Screening O=C(c1ccc2nc(N3CCOCC3)sc2c1)N1CCCC1 returned PostGolgi yeast 4, MT1-MMP txn act 1.1, Measles CPE 5 and PostGolgi ctrl 4.
Screening CCN(CC)C(=O)C1CCN(Cc2ccc(Br)cc2)CC1 returned PostGolgi yeast 61*, MT1-MMP txn act 1.1, Measles CPE 20 and PostGolgi ctrl 6.
Screening COc1cc(/C=N/NC(=Nc2ccc(C)cc2)c2nc3ccccc3s2)ccc1O returned PostGolgi yeast 0, MT1-MMP txn act 1.3, Measles CPE 17 and PostGolgi ctrl 55*.
CCOc1ccc2ccccc2c1/C=N/NC(=O)CNC(=O)Cc1ccccc1 was read as Measles CPE 4.
O=C(CSc1nc2ccc(Cl)cc2[nH]1)NCCc1ccc(Cl)cc1 was read as Measles CPE 4.
For O=C(CN1CCOCC1)Nc1ccc(Oc2ccccc2)cc1 the results were PostGolgi yeast 2, MT1-MMP txn act 1.1, Measles CPE 10 and PostGolgi ctrl 8.
Screening CCc1ccc(-c2cc(C(=O)N3N=C(C(F)F)CC3(O)C(F)F)c3ccccc3n2)cc1 (centres undefined) returned PostGolgi yeast 2 and PostGolgi ctrl 37*.
CCOC(=O)N1CCC(Nc2nc3ccccc3n3nnnc23)CC1 was read as PostGolgi yeast -3, MT1-MMP txn act 1.5, Measles CPE 34* and PostGolgi ctrl 15.
`Cc1cccc(-c2cc3nc4c(c(N5CCOCC5)n3n2)CCCC4)c1` gave PostGolgi yeast -7, MT1-MMP txn act 1.5, Measles CPE 6 and PostGolgi ctrl 72*.
`COc1cc(C)nc(N2CCCC(C(=O)Nc3cccc(Cl)c3Cl)C2)n1` (centres undefined) gave PostGolgi yeast -3, MT1-MMP txn act 1.2, Measles CPE 6 and PostGolgi ctrl -3.
`O=C(Nc1cccn(Cc2c(Cl)cccc2Cl)c1=O)c1ccccc1Cl` gave PostGolgi yeast 10, Measles CPE 48* and PostGolgi ctrl 2.
Screening CC1CCN(c2nc3c(c(=O)[nH]c(=O)n3C)n2CC(C)CSc2nnnn2-c2ccccc2)CC1 (centres undefined) returned Measles CPE 7.
`COc1cccc(CNn2c(-c3cccc(C)c3)nc3ccccc3c2=O)c1O` gave PostGolgi yeast -1, MT1-MMP txn act 1.1, Measles CPE 6 and PostGolgi ctrl 47*.
`Cc1cc(C)c(S(C)(=O)=O)c(Oc2cccc(Cl)c2)n1` gave PostGolgi yeast 32*, Measles CPE 3 and PostGolgi ctrl 3.
`CN1CC(c2ccccc2)C2(SC(=S)N(Cc3ccco3)C2=O)C12C(=O)Nc1ccccc12` (centres undefined) gave PostGolgi yeast 13, MT1-MMP txn act 1.1, Measles CPE 20 and PostGolgi ctrl 30.
`C=CCn1c(SCc2cc(C(C)=O)ccc2OCC)nc2ccccc2c1=O` gave Measles CPE 0.
`O=C(OC(C(=O)NCc1cccs1)c1ccccc1F)c1ccco1` (centres undefined) gave MT1-MMP txn act 1.2 and Measles CPE 42*.
`O=C(CCN1C(=O)S/C(=C/c2ccc(Cl)cc2)C1=O)N1CCOCC1` gave Measles CPE 42*.
O=C1N=C2SCCN2/C1=C\c1ccccc1Cl was read as PostGolgi yeast 2, Measles CPE 3 and PostGolgi ctrl 26.
`COc1ccccc1/C=C(/C(=O)OCC(=O)N(C)Cc1ccccc1)c1ccccc1` gave Measles CPE 9.
Screening CCn1c(CCn2ccnc2C)n[nH]c1=S returned PostGolgi yeast -4, MT1-MMP txn act 1.1, Measles CPE 19 and PostGolgi ctrl 38*.
Screening COC(=O)c1ccccc1NC(=O)N1c2ccccc2CC1C (centres undefined) returned PostGolgi yeast -3, MT1-MMP txn act 1.1, Measles CPE 4 and PostGolgi ctrl 48*.
`COc1ccc(/C=C2/C(=O)OCc3cc(OC)c(OC)cc32)cc1` gave Measles CPE 8.
For CC(=O)NC(Cc1ccc(C)cc1)C(=O)NC1CCN(c2ncccc2[N+](=O)[O-])CC1 (centres undefined) the results were Measles CPE 8.
CC(C)=CCCC(C)NC(=O)NC1CCCCC1 (centres undefined) was read as MT1-MMP txn act 1.2 and Measles CPE 27*.
`O=C(c1cccs1)N1CCN(Cc2cccc([N+](=O)[O-])c2)CC1` gave Measles CPE 3.
